These results are taken from publication PMC4666376, “Characterisation of aptamer–target interactions by branched selection and high-throughput sequencing of SELEX pools”.

The experiment deals with PAI-1 wild type, active (human, UniProt P05121 24-402). The experiment can be described thus: branched SELEX with high-throughput sequencing; PAI-1 immobilised on polyclonal anti-PAI-1 antibody; HBS (10 mM HEPES pH 7.4, 140 mM NaCl), 2 mM MgCl2, 2 mM CaCl2, 0.1% BSA; RNA pool 100 nM; PAI-1 captured on antibody-coated wells; 45 min; binding temperature not stated (PAI-1 capture at room temperature); high values mean tight binding.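 Also: Pool frequency after one selection round with this target divided by frequency before selection.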 Conditions: protein: recombinant; tags: N-terminal His6; structured_RNA; 2'-F pyrimidines.
Sequence of PAI-1 wild type, active (P05121 24-402): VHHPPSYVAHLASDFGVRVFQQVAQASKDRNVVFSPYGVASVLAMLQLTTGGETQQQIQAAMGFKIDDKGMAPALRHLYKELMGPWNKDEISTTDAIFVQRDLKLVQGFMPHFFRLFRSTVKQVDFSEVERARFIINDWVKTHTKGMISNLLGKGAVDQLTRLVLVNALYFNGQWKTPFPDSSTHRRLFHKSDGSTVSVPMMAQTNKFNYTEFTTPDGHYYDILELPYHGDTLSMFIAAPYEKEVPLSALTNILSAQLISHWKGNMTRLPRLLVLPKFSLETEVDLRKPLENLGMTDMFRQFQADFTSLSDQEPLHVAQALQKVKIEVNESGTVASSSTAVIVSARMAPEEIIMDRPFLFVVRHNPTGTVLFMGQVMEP
As to “GGGGCCACCAACGACAUUGAUCACUAAGGUUAGACCGGAGUGCCGUAGAAUGCGUUGAUAUAAAUAGUGCCCAUGGAUC”, the binding signal worked out at 0.88 enrichment factor.
The value for “GGGGCCACCAACGACAUUAUUUUCCGGUCGUUUAGGUGUUCAACACUCCGGAUGUUGAUAUAAAUAGUGCCCAUGGAUC” was 8.72 enrichment factor.
The value for “GGGGCCACCAACGACAUUGCACCUGUAGGCUAGGUCACUGGCUGACUGCAAUUGUUGAUAUAAAUAGUGCCCAUGGAUC” was 0.47 enrichment factor; that for “GGGGCCACCAACGACAUUUAGGGUGCCGAUCAUGUCACGUAGGCAUCCGAUACGUUGAUAUAAAUAGUGCCCAUGGAUC” was 0.42 enrichment factor.
As for “GGGGCCACCAACGACAUUUGUCAACAUAACGUAGAGCAAUUACAGCUCGAUCAGUUGAUAUAAAUAGUGCCCAUGGAUC”, the binding signal was 3.13 enrichment factor.
As for “GGGGCCACCAACGACAUUUGGCGAGAUGCCAUCUUUACCUUAAUAGGUAGUUCGUUGAUAUAAAUAGUGCCCAUGGAUC”, the figure is 2.77 enrichment factor; as for “GGGGCCACCAACGACAUUCAGCGAUGUAGUGCACAUUGCACGACCAUGAUGGAGUUGAUAUAAAUAGUGCCCAUGGAUC”, 0.53 enrichment factor.
Consider “GGGGCCACCAACGACAUUAUACAGCCGAUCAUGUCACGUAGGCUGUGAUUAACGUUGAUAUAAAUAGUGCCCAUGGAUC”, for which the binding signal was determined as 0.58 enrichment factor.
Consider “GGGGCCACCAACGACAUUAUCGACCAUAACGUAGCGGGCUUUCCCGUGAUCAGGUUGAUAUAAAUAGUGCCCAUGGAUC”, for which the binding signal was 0.91 enrichment factor.
For the sequence “GGGGCCACCAACGACAUUUUGUAGGUGUCAACUACCGACCGUCGUUUGCAUUAGUUGAUAUAAAUAGUGCCCAUGGAUC”, the binding signal was 1.24 enrichment factor.
As for “GGGGCCACCAACGACAUUGCCGUAGUUUCUCGAUUCCCAGAGAGACGAUCGAUGUUGAUAUAAAUAGUGCCCAUGGAUC”, the figure is 4.28 enrichment factor.
